The results in this text go back to PubChem BioAssay (Tox21).

Several values for one entry are separate records, joined by “and”; a condition that tells them apart may be missing. Equal values may be shown once. Results filed as inconclusive are left out. The source holds several records for some structures; these can differ, active in one and inactive in another. Activity calls are given as the source filed them. Unless noted, the call rests on the fitted dose curve; in most records, active means well fitted curve in the direction sought with a large enough effect in the repeat runs; inconclusive means weak or mixed curves; inactive means no such curve, though single readings can be large; an effect the other way counts as inactive or inconclusive.

Experiment [1] is described as follows: Caspase-3/7 induction in CHO-K1 cells by small molecules, qHTS assay (AID 1346980). Further: nearly all actives have a fitted effect of over 15% in size. The procedure, abridged: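 Wild-type cells were seeded at 1,500 per well and settled 5 hr at 37 C, 5% CO2, then exposed to DMSO-dissolved compounds for 17 hr. Caspase-Glo 3/7 reagent was added, and luminescence was read after 30min at room temperature.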
Experiment [2] is described as follows: Caspase-3/7 induction in HepG2 cells by small molecules, qHTS cell viability counter screen (AID 1346981). Further: series mostly up to about 92 µM; nearly all actives have a fitted effect of over 30% in size. The procedure, abridged: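 Counter screen for cytotoxicity: HepG2 exposed 16 hr to compounds, then CellTiter-Fluor viability signal (fluorescence, 1 hr reagent incubation).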
Experiment [3] has as its target Nuclear receptor subfamily 1 group I member 2 (Homo sapiens) (UniProt O75469). Nature of the experiment: Human pregnane X receptor (PXR) small molecule agonists, qHTS assay (AID 1346982). Further: nearly all actives have a fitted effect of over 35% in size. Further: potency means the concentration at half of the fitted maximal effect. The method, boiled down:
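Luminescence (ONE-Glo, 30 min RT) after 24 hr compound exposure of PXR-Luc HepG2 cells; cells rested 5 hr post-plating in 5% charcoal-stripped FBS medium.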
In general terms: Quantitative high-throughput screening tests each substance at several concentrations.

The target in experiment [4] is Cytochrome P450 2D6 (Homo sapiens) (UniProt P10635). Kind of experiment: Cytochrome P450 Family 2 Subfamily D Member 6 (CYP2D6) small molecule antagonists: luciferase reporter qHTS assay (AID 1671196). Further: nearly all actives have a fitted effect of over 50% in size. Further: potency means the concentration at half of the fitted maximal effect. The procedure, abridged:
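Inhibition of CYP2D6 was gauged by loss of luminescence, since light produced tracks the luciferin generated from a proluciferin substrate. A 10 min room-temperature preincubation preceded 1 h NADPH-supported turnover.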
For orientation: A reporter such as luciferase makes a cellular process visible.

Experiment [5] deals with Cytochrome P450 2C19 (Homo sapiens) (UniProt P33261). Nature of the experiment: Cytochrome P450 Family 2 Subfamily C Member 19 (CYP2C19) small molecule antagonists: luciferase reporter qHTS assay (AID 1671197). Further: nearly all actives have a fitted effect of over 65% in size. Further: potency means the concentration at half of the fitted maximal effect. The procedure, abridged: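 P450-Glo CYP2C19 screening system; proluciferin substrate; DMSO compound stocks; 10 min RT preincubation; NADPH regeneration, 1 h at 37C; luciferin detection reagent, 20 min RT; luminescence as RLU.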

Experiment [6] deals with Cytochrome P450 2C9 (Homo sapiens) (UniProt P11712). Nature of the experiment: Cytochrome P450 Family 2 Subfamily C Member 9 (CYP2C9) small molecule antagonists: luciferase reporter qHTS assay (AID 1671198). Further: nearly all actives have a fitted effect of over 50% in size. Further: potency means the concentration at half of the fitted maximal effect. The method, boiled down: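 CYP2C9 activity was measured with a P450-Glo proluciferin substrate. Enzyme–substrate mix was held with compound for 10 min at room temperature, then NADPH regeneration solution was added for 1 h at 37C. Luciferin product was read as luminescence.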

For experiment [7], the target named is Cytochrome P450 1A2 (Homo sapiens) (UniProt P05177). Kind of experiment: Cytochrome P450 Family 1 Subfamily A Member 2 (CYP1A2) small molecule antagonists: luciferase reporter qHTS assay (AID 1671199). Further: nearly all actives have a fitted effect of over 50% in size. Further: potency means the concentration at half of the fitted maximal effect. The method, boiled down: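 Signal from luciferin formed by CYP1A2 from a proluciferin substrate is read as luminescence, expressed in relative luminescence units. Compounds sit with enzyme 10 min, NADPH-driven reaction runs 1 h, all at room temperature.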

Experiment [8] addresses Voltage-gated inwardly rectifying potassium channel KCNH2 (Homo sapiens) (UniProt Q12809). Kind of experiment: Human Ether-a-go-go-Related Gene (hERG) channel small molecule antagonists: fluorescence cell-based qHTS assay (AID 1671200). Further: nearly all actives have a fitted effect of over 50% in size. Further: potency means the concentration at half of the fitted maximal effect. The method, boiled down:
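U2OS cells expressing the channel were plated at 1000 cells/well, incubated overnight at 37 C, then loaded with FluxOR II thallium-sensitive dye for 1 h at room temperature in the dark, with a further 10 min at room temperature before stimulation.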
On the technique in general: The hERG channel carries a current that helps repolarise heart muscle cells.

Experiment [9] concerns the target Cytochrome P450 3A4 (Homo sapiens) (UniProt P08684). Kind of experiment: Cytochrome P450 Family 3 Subfamily A Member 4 (CYP3A4) small molecule antagonists: luciferase reporter qHTS assay (AID 1671201). The procedure, abridged: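 P450-Glo CYP3A4 system with proluciferin substrate; compounds preincubated 10 min RT with enzyme-substrate mix, then NADPH regeneration added for 1 h RT. Detection reagent 20 min, luminescence read as relative luminescence units.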

The target of experiment [10] is Nuclear receptor subfamily 1 group I member 2 (Rattus norvegicus) (UniProt Q9R1A7). Nature of the experiment: Rat pregnane X receptor (rPXR) activation by small molecules, qHTS assay (AID 1346983). Further: nearly all actives have a fitted effect of over 20% in size. The conditions noted are these: rPXR luciferase reporter cells, One-Glo luminescence, 24 h; stronger effect = higher value. The method, boiled down:
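Cell-based rPXR luciferase reporter assay, 2,000 cells per well, rested 5hr at 37 C before compound addition in DMSO, then 24 hr at 37 C. One-Glo reagent was added and luminescence read after 30 min at room temperature.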

The target in experiment [11] is Nuclear receptor subfamily 1 group I member 2 (Homo sapiens) (UniProt O75469). Kind of experiment: CYP3A4 induction through human pregnane X receptor (PXR) by small molecules, qHTS assay (AID 1346984). Further: nearly all actives have a fitted effect of over 40% in size. The method, boiled down: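 DPX-2 reporter cells; 24h cpd, 37C; Luciferin-IPA 3uM final x3h; One-Glo 30 min RT; lumi read.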
For experiment [12] the target is unchanged. Nature of the experiment: Human pregnane X receptor (PXR) activation by small molecules, qHTS assay (AID 1346985). Further: nearly all actives have a fitted effect of over 40% in size. Further: potency means the concentration at half of the fitted maximal effect. The method, boiled down:
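DPX-2 cells (HepG2 co-transfected with a PXR response element and a CYP3A4-promoter luciferase construct) were seeded at 2,000 per well, rested 5 hr at 37C, then exposed to DMSO-dissolved compounds for 24 hr. Activation was read as luciferase luminescence.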

Experiment [13] concerns the target Acetylcholinesterase (Homo sapiens) (UniProt P22303). Kind of experiment: Acetylcholinesterase (AChE) small molecule antagonists: enzyme-based qHTS assay (AID 1347397; calls by dose curve; further: nearly all actives have a fitted effect of over 55% in size; further: potency means the concentration at half of the fitted maximal effect). The conditions noted are these: Potency: AChE enzyme activity inhibition. The procedure, abridged: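 Recombinant human AChE, dispensed at 50 mU/mL, was preincubated with Tox21 10K compounds or DMSO vehicle for 30 min at room temperature. DTNB plus acetylthiocholine was then added, and thiocholine was measured colorimetrically after a further 10 min.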

The target is the same in experiment [14]. Nature of the experiment: Acetylcholinesterase (AChE) small molecule antagonists: fluorescence cell-based qHTS assay (AID 1347398; calls by dose curve; further: nearly all actives have a fitted effect of over 50% in size; further: potency means the concentration at half of the fitted maximal effect). Particulars: Potency: AChE activity. The method, boiled down: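 Human SH-SY5Y cells were plated overnight at 37 C, exposed to compound for 30 min at 37 C, 5% CO2, then given acetylthiocholine plus Thiolite Green for 40 min at room temperature; thiocholine fluorescence (Ex/Em 490/520 nm) reports endogenous AChE activity.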

Experiment [15] shares this target. Kind of experiment: Acetylcholinesterase (AChE) small molecule antagonists: enzyme-based qHTS assay with human liver microsomes (AID 1347399; calls by dose curve; further: nearly all actives have a fitted effect of over 60% in size; further: potency means the concentration at half of the fitted maximal effect). Particulars: Potency: qHTS inhibition. The procedure, abridged: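 Recombinant human AChE (50 mU/mL in the enzyme mix) and human liver microsomes (0.25 mg/mL final) were preincubated with compound and NADPH (0.25 mg/mL final) for 30 min at 37 C. Acetylthiocholine/DTNB was then added; thiocholine was read colorimetrically after 10 min at room temperature.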
On the % scale 0 is the no-effect control and ±100 the full control effect.

Sequence of Nuclear receptor subfamily 1 group I member 2 (Rattus norvegicus) (Q9R1A7 whole entry, looked up): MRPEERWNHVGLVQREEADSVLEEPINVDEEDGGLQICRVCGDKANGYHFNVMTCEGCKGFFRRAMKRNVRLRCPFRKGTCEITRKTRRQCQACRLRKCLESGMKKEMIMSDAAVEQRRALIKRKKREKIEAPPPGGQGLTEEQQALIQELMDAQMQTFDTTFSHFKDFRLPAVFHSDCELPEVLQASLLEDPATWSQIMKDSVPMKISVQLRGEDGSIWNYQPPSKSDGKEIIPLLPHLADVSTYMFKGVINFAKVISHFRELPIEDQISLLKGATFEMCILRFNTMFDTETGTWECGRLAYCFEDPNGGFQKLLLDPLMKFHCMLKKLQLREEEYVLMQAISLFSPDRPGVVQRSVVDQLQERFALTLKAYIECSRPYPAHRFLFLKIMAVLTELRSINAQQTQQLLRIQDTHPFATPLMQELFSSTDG
Sequence of Acetylcholinesterase (Homo sapiens) (P22303 whole entry, looked up): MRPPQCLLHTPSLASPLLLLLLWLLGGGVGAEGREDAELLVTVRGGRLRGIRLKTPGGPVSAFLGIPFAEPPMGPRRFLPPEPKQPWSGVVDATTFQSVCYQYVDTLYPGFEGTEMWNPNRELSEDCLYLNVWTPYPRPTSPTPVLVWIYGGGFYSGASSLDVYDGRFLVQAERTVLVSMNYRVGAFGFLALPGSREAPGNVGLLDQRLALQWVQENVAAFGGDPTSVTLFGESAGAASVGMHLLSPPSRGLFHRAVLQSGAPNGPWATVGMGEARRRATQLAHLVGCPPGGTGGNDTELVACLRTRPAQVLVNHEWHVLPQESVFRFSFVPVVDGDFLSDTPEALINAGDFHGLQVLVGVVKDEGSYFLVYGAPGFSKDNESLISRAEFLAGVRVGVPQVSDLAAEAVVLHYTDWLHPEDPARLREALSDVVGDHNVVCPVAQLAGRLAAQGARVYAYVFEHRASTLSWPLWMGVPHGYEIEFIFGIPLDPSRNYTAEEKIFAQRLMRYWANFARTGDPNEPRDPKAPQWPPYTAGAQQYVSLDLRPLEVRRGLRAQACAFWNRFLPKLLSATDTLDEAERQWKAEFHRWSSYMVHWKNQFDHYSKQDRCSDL
Sequence of Cytochrome P450 2D6 (Homo sapiens) (P10635 whole entry, looked up): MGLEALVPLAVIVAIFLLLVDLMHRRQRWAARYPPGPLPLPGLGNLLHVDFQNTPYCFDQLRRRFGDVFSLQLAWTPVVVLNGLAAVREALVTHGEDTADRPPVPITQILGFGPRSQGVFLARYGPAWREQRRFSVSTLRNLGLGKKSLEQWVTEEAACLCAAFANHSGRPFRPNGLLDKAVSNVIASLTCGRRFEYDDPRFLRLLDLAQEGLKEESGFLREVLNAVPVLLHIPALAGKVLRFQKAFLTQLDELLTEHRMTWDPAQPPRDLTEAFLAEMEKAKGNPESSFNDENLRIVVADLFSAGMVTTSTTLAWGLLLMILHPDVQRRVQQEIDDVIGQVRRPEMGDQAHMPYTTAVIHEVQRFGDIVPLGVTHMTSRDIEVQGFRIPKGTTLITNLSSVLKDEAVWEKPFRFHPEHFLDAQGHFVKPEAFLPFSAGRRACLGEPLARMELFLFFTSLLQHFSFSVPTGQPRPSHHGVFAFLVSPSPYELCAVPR
Sequence of Cytochrome P450 2C19 (Homo sapiens) (P33261 whole entry, looked up): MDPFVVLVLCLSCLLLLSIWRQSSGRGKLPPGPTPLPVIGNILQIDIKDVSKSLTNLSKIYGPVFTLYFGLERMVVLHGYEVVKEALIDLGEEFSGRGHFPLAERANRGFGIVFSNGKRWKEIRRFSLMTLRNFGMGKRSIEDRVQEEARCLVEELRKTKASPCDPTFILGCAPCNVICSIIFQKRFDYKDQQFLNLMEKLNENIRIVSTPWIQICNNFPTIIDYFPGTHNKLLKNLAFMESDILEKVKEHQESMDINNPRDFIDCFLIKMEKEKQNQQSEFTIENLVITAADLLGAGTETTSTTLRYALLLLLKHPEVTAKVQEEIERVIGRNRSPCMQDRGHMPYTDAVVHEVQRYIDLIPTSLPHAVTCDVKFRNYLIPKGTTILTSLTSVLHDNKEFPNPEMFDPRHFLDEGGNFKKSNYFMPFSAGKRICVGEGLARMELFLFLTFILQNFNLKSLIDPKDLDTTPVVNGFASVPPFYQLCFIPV
Sequence of Cytochrome P450 1A2 (Homo sapiens) (P05177 whole entry, looked up): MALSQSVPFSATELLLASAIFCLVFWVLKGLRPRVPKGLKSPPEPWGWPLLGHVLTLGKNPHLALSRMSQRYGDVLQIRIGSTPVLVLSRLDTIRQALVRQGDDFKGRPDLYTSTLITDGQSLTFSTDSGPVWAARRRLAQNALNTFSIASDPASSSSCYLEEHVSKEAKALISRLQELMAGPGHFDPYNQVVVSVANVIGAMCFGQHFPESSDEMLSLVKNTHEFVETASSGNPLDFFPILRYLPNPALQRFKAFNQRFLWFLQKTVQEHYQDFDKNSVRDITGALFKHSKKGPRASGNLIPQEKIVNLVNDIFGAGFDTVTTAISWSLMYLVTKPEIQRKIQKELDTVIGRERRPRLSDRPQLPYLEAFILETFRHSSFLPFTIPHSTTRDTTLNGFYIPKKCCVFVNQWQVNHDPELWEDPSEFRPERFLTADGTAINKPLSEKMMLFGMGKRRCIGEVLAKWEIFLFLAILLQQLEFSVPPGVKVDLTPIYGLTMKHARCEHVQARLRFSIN
Sequence of Cytochrome P450 3A4 (Homo sapiens) (P08684 whole entry, looked up): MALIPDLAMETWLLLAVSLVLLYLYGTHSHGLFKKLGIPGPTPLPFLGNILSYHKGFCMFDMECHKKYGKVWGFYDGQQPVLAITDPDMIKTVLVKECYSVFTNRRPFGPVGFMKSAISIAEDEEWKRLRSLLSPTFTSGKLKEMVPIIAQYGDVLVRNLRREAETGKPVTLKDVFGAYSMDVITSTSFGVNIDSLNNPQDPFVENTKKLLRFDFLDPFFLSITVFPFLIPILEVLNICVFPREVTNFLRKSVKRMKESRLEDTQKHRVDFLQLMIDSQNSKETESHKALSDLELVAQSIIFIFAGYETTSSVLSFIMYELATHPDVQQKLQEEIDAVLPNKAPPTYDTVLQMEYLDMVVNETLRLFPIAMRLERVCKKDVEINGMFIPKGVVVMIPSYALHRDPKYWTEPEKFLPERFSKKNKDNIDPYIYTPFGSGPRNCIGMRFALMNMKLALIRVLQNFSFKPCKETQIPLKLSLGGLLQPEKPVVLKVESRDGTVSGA
Sequence of Cytochrome P450 2C9 (Homo sapiens) (P11712 whole entry, looked up): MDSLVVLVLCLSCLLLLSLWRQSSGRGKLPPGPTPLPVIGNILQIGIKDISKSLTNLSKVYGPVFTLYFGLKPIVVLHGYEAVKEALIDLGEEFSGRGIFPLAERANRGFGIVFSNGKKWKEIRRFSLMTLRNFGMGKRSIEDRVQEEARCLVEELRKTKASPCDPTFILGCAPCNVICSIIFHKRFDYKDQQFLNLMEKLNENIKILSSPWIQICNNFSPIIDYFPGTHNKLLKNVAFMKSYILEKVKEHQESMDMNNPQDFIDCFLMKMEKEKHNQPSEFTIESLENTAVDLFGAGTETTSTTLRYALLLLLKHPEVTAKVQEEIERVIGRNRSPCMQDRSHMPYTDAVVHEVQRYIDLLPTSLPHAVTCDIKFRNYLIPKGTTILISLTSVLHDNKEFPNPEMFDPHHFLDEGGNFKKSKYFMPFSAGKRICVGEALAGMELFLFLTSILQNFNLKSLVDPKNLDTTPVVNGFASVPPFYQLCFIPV
Sequence of Nuclear receptor subfamily 1 group I member 2 (Homo sapiens) (O75469 whole entry, looked up): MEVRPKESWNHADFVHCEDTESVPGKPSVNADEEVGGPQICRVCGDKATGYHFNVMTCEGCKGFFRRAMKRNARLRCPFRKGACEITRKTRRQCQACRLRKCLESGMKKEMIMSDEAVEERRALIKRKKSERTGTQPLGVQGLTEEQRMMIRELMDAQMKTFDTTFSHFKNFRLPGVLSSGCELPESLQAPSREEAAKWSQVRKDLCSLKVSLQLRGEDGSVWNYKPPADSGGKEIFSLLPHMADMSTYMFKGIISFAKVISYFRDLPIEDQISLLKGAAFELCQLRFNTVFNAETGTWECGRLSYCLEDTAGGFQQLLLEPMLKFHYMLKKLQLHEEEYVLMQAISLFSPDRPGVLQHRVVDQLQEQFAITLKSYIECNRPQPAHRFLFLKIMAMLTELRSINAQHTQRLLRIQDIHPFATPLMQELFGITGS

For `CCCC[n+]1cccc(C)c1`, the Potency result in experiment [1], in experiment [2], in [3], in [4], in [5] and in experiment [6] was “inactive” throughout. Further, the Potency entry in experiment [7], in [8] and in [9] was “inactive” each time.
`O=C(O)C(Cl)(Cl)Cl`: the Potency entry in experiment [1], in experiment [2], in experiment [3], in [12], in experiment [13] and in experiment [14] was “inactive” each time. The Potency entry in experiment [15], in [4], in [6], in [8] and in [9] was “inactive” in each case. Also, the max activation in experiment [10] was -1.14% (inactive). In addition, the outcome in experiment [11] was inactive. The Potency in [5] was 20 µM (active); in experiment [7] it was “inactive and 35.6 µM (active)”.
Consider `OCCOc1ccccc1`, for which the Potency result in [1], in experiment [2], in experiment [3], in experiment [12], in experiment [13] and in experiment [14] was “inactive” in each case. Besides, the Potency result in experiment [15], in experiment [4], in [5], in experiment [6], in experiment [7] and in experiment [8] was “inactive” throughout. Also, the Potency result in experiment [9] was “inactive”. Further, the max activation in [10] is -2.05% (inactive). For the same molecule, the call in [11] was inactive.
With `CCOP(=S)(OCC)Oc1ccc2c(C)c(Cl)c(=O)oc2c1`, the Potency entry in experiment [1] is “inactive”. Further, the Potency is 27.6 µM (active) and 19.3 µM (active) and 23.7 µM (active) in [3]; 14.1 µM (active) in experiment [12]; 40.4 µM (active) and 71 µM (active) and inactive in experiment [13]; 12.8 µM (active) and 25.2 µM (active) and inactive in experiment [14]; 1.8 µM (active) and 633 nM (active) and inactive in experiment [15]; 5.08 µM (active) and 15.9 µM (active) in experiment [4]. The Potency in experiment [5] is 321 nM (active) and 50.2 nM (active) and 3.89 µM (active); in [6], 286 nM (active) and 63.3 nM (active) and 8.71 µM (active); in experiment [7], 2.86 µM (active) and 4.48 µM (active) and 13.8 µM (active); in experiment [8] it was 22.1 µM (active) and inactive. Further, the max activation in experiment [10] is 9.05% (inactive). For the same molecule, the call in experiment [11] was inactive.
Regarding `C=CCOC(Cn1ccnc1)c1ccc(Cl)cc1Cl` (configuration not stated), the Potency result in experiment [1], in [2], in experiment [13], in experiment [14] and in experiment [15] was “inactive” throughout. Besides, the Potency in [3] is 48.7 µM (active) and 15.4 µM (active) and 11.9 µM (active); in experiment [8], 24.6 µM (active) and 21.9 µM (active) and 23.9 µM (active). In addition, the result in experiment [11] was inactive.
For `CCCn1cc[n+](C)c1`, the Potency result in experiment [1], in experiment [2], in experiment [3], in experiment [13], in experiment [14] and in experiment [15] was “inactive” each time. Moreover, the Potency result in experiment [5], in experiment [6], in [7], in experiment [8] and in [9] was “inactive” throughout. For the same molecule, the Potency in experiment [4] was 80.4 µM (active) and inactive.
